In the antibiotic and cytotoxicity screens of Wong et al. (2023) one finds cytotoxicity call data, which are given here for 18 molecules.

Each structure is given as a SMILES string. Screen size: about 39,000 compounds; about 3,300 (8.5%) were called active. What follows is part of a selection rich in actives, with near analogues and random picks from the rest.

The test system of the experiment is HepG2. As to the kind of experiment: cytotoxicity call (relative viability < 0.9). As to conditions: 10 µM.
Regarding `CC(C)Cc1nc2ccccc2[nH]1`, the cytotoxicity call is “inactive”.

As to `CN1CCN(C(=O)C[C@@H]2C=C[C@H](NC(=O)Cc3ccccn3)[C@@H](CO)O2)CC1`, the cytotoxicity call was “inactive”.

On to `C[C@@H]1CN([C@H](C)CO)C(=O)Cc2cc(NC(=O)Nc3ccc4c(c3)OCO4)ccc2O[C@H]1CN(C)Cc1ccc(Cl)c(Cl)c1`, for which the cytotoxicity call was “inactive”.

Turning to `O=C(OCC1OC(OC(=O)c2cc(O)c(O)c(OC(=O)c3cc(O)c(O)c(O)c3)c2)C(OC(=O)c2cc(O)c(O)c(OC(=O)c3cc(O)c(O)c(O)c3)c2)C(OC(=O)c2cc(O)c(O)c(OC(=O)c3cc(O)c(O)c(O)c3)c2)C1OC(=O)c1cc(O)c(O)c(OC(=O)c2cc(O)c(O)c(O)c2)c1)c1cc(O)c(O)c(OC(=O)c2cc(O)c(O)c(O)c2)c1` (stereo not drawn), the cytotoxicity call is “active”.

For `O=C(C[C@H]1C[C@@H]2c3cc(NC(=O)NC4CCCC4)ccc3O[C@@H]2[C@@H](CO)O1)NCc1ccc2c(c1)OCO2`, the cytotoxicity call is “inactive”.

As to `Cc1noc(C)c1S(=O)(=O)Nc1ccc2c(c1)CC(=O)N([C@@H](C)CO)C[C@@H](C)[C@H](CN(C)Cc1ccccc1)O2`, the cytotoxicity call is “inactive”.

For `C[C@@H]1CN([C@@H](C)CO)C(=O)c2cc(NC(=O)NC3CCCCC3)ccc2O[C@@H](C)CCCCO[C@H]1CN(C)Cc1ccncc1`, the cytotoxicity call was “inactive”.

Regarding `O=C1N[C@@H](Cc2c[nH]c3ccccc23)COC(=O)[C@@H](Cc2ccc(F)cc2)CCC=CC[C@H]1CC(=O)N(CCO)Cc1ccccc1`, the cytotoxicity call was “inactive”.

As for `Cc1noc(C)c1NC(=O)Nc1ccc2c(c1)C(=O)N([C@H](C)CO)C[C@H](C)[C@H](CN(C)S(=O)(=O)c1ccc(Cl)cc1)OCCCC[C@@H](C)O2`, the cytotoxicity call was “inactive”.

Consider `C[C@H](CO)N1C[C@H](C)[C@@H](CN(C)Cc2ccc(Cl)c(Cl)c2)Oc2c(NC(=O)Nc3ccccc3)cccc2C1=O`, for which the cytotoxicity call was “inactive”.

For the molecule `Cc1c(Cl)cccc1Nc1ccccc1C(=O)O`, the cytotoxicity call was “inactive”.

Regarding `C[C@H](CO)N1C[C@H](C)[C@@H](CN(C)Cc2ccccc2)OCCCC[C@H](C)Oc2ccc(NS(=O)(=O)c3cccs3)cc2C1=O`, the cytotoxicity call was “inactive”.

On to `CN(C)CC(=O)N[C@@H]1CC[C@@H](CC(=O)O)O[C@H]1CO`, for which the cytotoxicity call was “inactive”.

As for `C[C@H](CO)N1C[C@H](C)[C@H](CN(C)Cc2ccc(C(F)(F)F)cc2)OCCCC[C@H](C)Oc2ccc(NC(=O)Nc3ccccc3)cc2C1=O`, the cytotoxicity call is “active”.

Turning to `COc1ccc(S(=O)(=O)Nc2ccc3c(c2)CC(=O)N([C@H](C)CO)C[C@H](C)[C@@H](CN(C)C(=O)Nc2c(C)noc2C)O3)cc1`, the cytotoxicity call was “inactive”.

As for `C[C@@H]1CN([C@H](C)CO)C(=O)CCCn2cc(nn2)CO[C@H]1CN(C)S(=O)(=O)c1ccc2c(c1)OCCCO2`, the cytotoxicity call is “inactive”.

With `C[C@@H]1CN([C@H](C)CO)C(=O)c2cc(NC(=O)NC3CCCCC3)ccc2O[C@@H](C)CCCCO[C@H]1CN(C)Cc1ccc2c(c1)OCO2`, the cytotoxicity call was “inactive”.

On to `Cc1cc(C(=O)Nc2cccc3c2O[C@@H](CN(C)Cc2ccccc2)[C@@H](C)CN([C@H](C)CO)C3=O)n(C)n1`, for which the cytotoxicity call is “inactive”.
